The list is not random: actives were taken first. Their share in the collection is about 5.9%.
ATXN2 expr inh = Primary qHTS for Inhibitors of ATXN expression; HEK-293 ATXN2-luciferase reporter, luminescence, 24 h; Potency, µM (doses to about 57 µM), most hits filed as inhibitors; 360,000 compounds, 0.72% hits; AID 1745845, 2022; further: nearly all actives have a fitted effect of over 55% in size
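qHTS (up to 57 uM final) was run with 24 h compound exposure of reporter cells at 37 °C. Each well was multiplexed: SteadyGlo luminescence measured ATXN2-luciferase expression after a fluorogenic Gly-Phe-AFC viability readout (25 uM final).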
TGFb inhibitor = qHTS for Inhibitors of TGF-b. HepG2 CAGA-GFP TGF-b/SMAD3 reporter, GFP fluorescence, 18 h; TGF-beta stimulated, 500 pg/mL final. Potency, µM (highest dose often 46.1 µM), actives largely listed as inhibitors. 410,000 compounds, 1.2% hits. AID 588855, 2011; further: nearly all actives have a fitted effect of over 65% in size
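HEPG2 CAGA-GFP reporter cells (1000/well, DMEM with 1% FBS) received compounds, then recombinant TGF-beta at 500 pg/mL final for 18 hours at 37 degrees C. Per-cell GFP summed per well was normalised to unstimulated and stimulated DMSO controls before curve fitting.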
KB-3-1 cytotox = qHTS assay for MDR1-selective chemotherapeutics: Primary screen using the parental adenocarcinoma cell KB-3-1. KB-3-1 viability, CellTiter-Glo ATP luminescence, 72 h. Potency, µM (series often up to 46.1 µM), most hits filed as cytotoxic. 400,000 compounds, 1.4% hits. AID 1347075, 2019; further: nearly all actives have a fitted effect of over 60% in size
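KB-3-1 cells, DMEM (no phenol red) + 10% FBS; compound by pin transfer, 72 h, 37 °C. Readout: CellTiter-Glo luminescence after 10 min. Data normalized, curve-fitted.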
KB-V1 cytotox = qHTS assay for MDR1-selective chemotherapeutics: Primary screen using the drug-selected MDR subline cells KB-V1 | KB-V1 MDR cells viability, CellTiter-Glo, 72 h | 400,000 compounds, 3.4% hits | Potency, µM (doses to about 46.1 µM), most hits filed as cytotoxic; further: nearly all actives have a fitted effect of over 60% in size
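KB-V1 MDR subline cells in DMEM (phenol-red free, 10% FBS) exposed to compounds in qHTS concentration series for 72 h at 37 degrees C. Viability read by CellTiter-Glo luminescence; concentration-effect curves fitted after normalization and correction.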
HepG2 tox = qHTS for Inhibitors of TGF-b: Cytotox Counterscreen. HepG2 CAGA-GFP viability, ATP luminescence, 18 h. AID 588856, 2011. Potency, µM (series often up to 46.1 µM), hits mostly cytotoxic. 410,000 compounds, 0.76% hits
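CellTiter-Glo luminescence gave cytotoxicity after 18 hours at 37 degrees C. The cells were HepG2 CAGA-GFP in 1% FBS DMEM, stimulated with 500 pg/mL TGF-beta after compound addition. %Activity was normalised to no-cell wells (complete cell-killing) and DMSO (no toxicity), and curves were fitted and classified.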
ATXN viability = Viability Counterscreen for Primary qHTS for Inhibitors of ATXN expression; AID 651635, 2014; 400,000 compounds, 0.49% hits; Potency, µM (series often up to 56.7 µM), hits mostly cytotoxic; S2 cells (HEK-293 line with an ATXN2-luciferase reporter) viability, CellTiter-Fluor protease fluorescence, 24 h; further: nearly all actives have a fitted effect of over 40% in size
Of the large screens only hits and unclear results are named; the others gave an inactive call; ! = a repeat was not active. The call rests on the fitted dose curve; in most records, active means well fitted curve in the direction sought with a large enough effect; inconclusive means small, poorly fitted or top-dose-only effect, or another doubt; inactive means no such curve, though single readings can be large; an effect the other way counts as inactive or inconclusive.

CCC(=O)NC(=S)Nc1c(C)cc(Br)cc1C	none
COc1ccc(C)cc1NC(=O)CCS(=O)(=O)c1cc2c3c(c1)CCN3C(=O)CC2	none
COCCNC(=O)CCCN1C(=O)CCn2nc(-c3cccn3C)cc21	none
Cc1ccccc1S(=O)(=O)N1[C@@H](c2ccc(Br)cc2)C(C(=O)O)=CC[C@H]1c1ccc(Cl)cc1	TGFb inhibitor 18µM, ATXN viability inconclusive
Cc1nnc(SCC(=O)N2CCCC2)n1-c1ccc(F)cc1	HepG2 tox 4.5µM
CCN1C(=O)C(CC(=O)Nc2ccc(OC)cc2)N(Cc2cccnc2)C1=S (stereo not drawn)	none
C=CCNc1nc(Cl)nc(Nc2ccc(OC)cc2)n1	KB-V1 cytotox 13µM
Oc1ccc(CCNc2c3ccccc3nc3ccccc23)cc1O	ATXN2 expr inh inconclusive, TGFb inhibitor inconclusive, KB-3-1 cytotox 18.4µM, ATXN viability inconclusive
CC(C)(C)OC(=O)N1CCCN(C(c2cc3ccccc3o2)c2nnnn2C(C)(C)C)CC1 (stereo not drawn)	KB-V1 cytotox inconclusive, ATXN viability inconclusive (no result: TGFb inhibitor, HepG2 tox)
CCc1ccccc1OCc1nc2ccc(S(=O)(=O)N3CCOCC3)cc2[nH]1	none
Cc1ccc(C(=O)Nc2cc3ccccc3oc2=O)cc1	ATXN2 expr inh inconclusive, KB-3-1 cytotox 3.3µM, KB-V1 cytotox 4.1µM
O=C(NC1CCCC1)C(C1CC1)n1c(-c2ccncc2)nc2ccccc21 (stereo not drawn)	none (no result: ATXN2 expr inh, TGFb inhibitor, HepG2 tox, ATXN viability)
CN1CCCN(S(=O)(=O)c2ccccc2)c2nc3ccccc3nc21	none
COc1ccc(-c2noc(CSc3nnc(Cc4ccccc4)n3-c3ccc(Cl)cc3)n2)cc1	TGFb inhibitor inconclusive, KB-V1 cytotox 12µM, ATXN viability inconclusive
COc1ccc(C(=O)N2CCOC2CNC(=O)C(=O)NCc2ccc(C)cc2)cc1 (stereo not drawn)	KB-V1 cytotox inconclusive, ATXN viability inconclusive (no result: ATXN2 expr inh)
COc1ccc(Nc2nc(N)c([N+](=O)[O-])c(NC3CCCCC3)n2)cc1	ATXN2 expr inh inconclusive, TGFb inhibitor inconclusive, KB-V1 cytotox inconclusive, HepG2 tox 22µM (no result: ATXN viability)
CCc1nnc(NC(=O)c2ccc(OC)c(S(=O)(=O)N3CCCC3)c2)s1	KB-V1 cytotox 21µM
O=C(CN1C(=O)CCOc2ccccc21)Nc1cccc(S(=O)(=O)N2CCOCC2)c1	KB-V1 cytotox inconclusive
CC/C(=N\NC(=O)c1ccc(CN(C)S(=O)(=O)c2ccc(C)cc2)cc1)c1ccc(OC(F)F)cc1	KB-3-1 cytotox inconclusive, KB-V1 cytotox 15µM
N=c1n(CCN2CCCCC2)c2ccccc2n1CC(O)COc1ccccc1 (stereo not drawn)	ATXN2 expr inh inconclusive, TGFb inhibitor 11µM!, KB-3-1 cytotox inconclusive, ATXN viability 25µM!
Cc1csc(N(C(=O)Cc2ccccc2F)c2ccccc2)n1	ATXN viability inconclusive
CCN(CC)c1nc(C#N)nc(N2CCOCC2)n1	KB-V1 cytotox inconclusive (no result: ATXN2 expr inh, ATXN viability)
CN(CC1CCCO1)S(=O)(=O)c1ccc(C(=O)Nc2ccc3c(c2)OCO3)cc1 (stereo not drawn)	none
COc1cc2nc(N3CCCN(C)CC3)nc(NC3CCN(C)C3)c2cc1OC (stereo not drawn)	TGFb inhibitor inconclusive, KB-3-1 cytotox inconclusive (no result: ATXN2 expr inh, ATXN viability)
CCOC(=O)c1cccc(NC(=O)c2ccc3c(c2)nnn3CC)c1	none
CCSc1nnc(NC(=O)CSc2nnc(Cc3cccn3C)n2-c2ccc(F)cc2)s1	KB-V1 cytotox 16µM
CNC(=O)CSc1nc2cc(S(=O)(=O)Nc3ccccc3OC)ccc2o1	none
C/C(=N\NC(=O)C1CC1)c1ccc(OC(F)F)cc1	KB-3-1 cytotox inconclusive, KB-V1 cytotox 13µM (no result: ATXN viability)
O=C(NC(NC(=S)Nc1c(Cl)cc(Cl)cc1Cl)C(Cl)(Cl)Cl)OCc1ccccc1 (stereo not drawn)	TGFb inhibitor inconclusive, KB-3-1 cytotox inconclusive, KB-V1 cytotox 12µM
O=C(Nc1ccccc1)C(Cl)C(=O)c1ccccc1 (stereo not drawn)	none (no result: ATXN2 expr inh)
COc1cccc(Nc2nc(C(N)Cc3ccc(Cl)cc3)cs2)n1 (stereo not drawn)	ATXN2 expr inh 25µM, TGFb inhibitor inconclusive, ATXN viability 32µM
CNC[C@@H]1OCc2ccccc2-c2c(n(C)c3ccccc23)C(=O)N([C@H](C)CO)C[C@H]1C	ATXN2 expr inh inconclusive, TGFb inhibitor inconclusive, ATXN viability 32µM
COc1ccc(C2=Nn3c(nnc3-c3ccccc3OC)SC2)cc1OC1CCOC1 (stereo not drawn)	TGFb inhibitor 2.8µM, KB-3-1 cytotox 0.65µM, KB-V1 cytotox 3.3µM, ATXN viability inconclusive
Cc1ccc(C)c(CSc2nnc3[nH]c(=O)cc(-c4ccccc4)n23)c1	none (no result: ATXN2 expr inh, KB-3-1 cytotox, KB-V1 cytotox, ATXN viability)
CCN(CCN(C)Cl)/[N+]([O-])=N/Oc1ccc([N+](=O)[O-])cc1[N+](=O)[O-]	TGFb inhibitor inconclusive (no result: ATXN2 expr inh, KB-3-1 cytotox, KB-V1 cytotox, ATXN viability)
COc1cccc(Oc2ccc(C(F)(F)F)cc2NC(=O)CN2C(=O)NC3(CCCC3)C2=O)c1	TGFb inhibitor 18µM, KB-3-1 cytotox inconclusive, HepG2 tox 13µM, ATXN viability inconclusive
O=C(CCS(=O)(=O)c1nc(-c2ccc3c(c2)OCO3)cc(C(F)(F)F)n1)Nc1ccc(F)c(Cl)c1	TGFb inhibitor 20µM, HepG2 tox 13µM (no result: ATXN2 expr inh, KB-3-1 cytotox, KB-V1 cytotox, ATXN viability)
C[C@H](NC(=O)c1sccc1OCc1ccc(Cl)cc1)c1ccccc1	ATXN2 expr inh 21.7µM (no result: TGFb inhibitor, KB-3-1 cytotox, KB-V1 cytotox, HepG2 tox, ATXN viability)
O=[N+]([O-])c1cc(C(F)(F)F)cc([N+](=O)[O-])c1N1CCN(S(=O)(=O)c2ccccc2)CC1	none
Cc1cc(CNC(=O)COc2ccccc2)c2ccccc2n1	KB-3-1 cytotox inconclusive, KB-V1 cytotox inconclusive
CCOC(=O)C1=C(C)NC2=C(C(=O)CCC2)C1c1cn(Cc2ccc(Cl)cc2Cl)nc1-c1ccccc1 (stereo not drawn)	TGFb inhibitor inconclusive, KB-3-1 cytotox 16µM, KB-V1 cytotox inconclusive
C=CCN(CC=C)S(=O)(=O)c1ccc(NC(=S)NC(=O)c2ccc(-c3ccccc3)cc2)cc1	KB-3-1 cytotox inconclusive, KB-V1 cytotox inconclusive
Cc1ccc(N(CC(=O)Nc2ccc(F)c(Cl)c2)S(=O)(=O)c2c(C)noc2C)cc1	TGFb inhibitor inconclusive, KB-3-1 cytotox inconclusive, KB-V1 cytotox 18µM
O=C(CN1c2cccc3cccc(c23)S1(=O)=O)NC1CCCCC1	KB-V1 cytotox 20.6µM

Screening results as filed in PubChem.
